The source of these data is PubChem BioAssay.

Several values for one entry are separate records, joined by “and”; a condition that tells them apart may be missing. Equal values may be shown once. For part of these data: Potency and affinity values are given separately. Activity calls are given as the source filed them.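 How the source made its calls, unless noted: active means compounds whose cell count with miR-34 switched on is under 0.7 times the count with it off; inactive means the rest.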

A short description of assay [1]: polyglutamine-triggered caspase-3 activation inhibitors, cell-based (AID 1583). The following applies: polyglutamine-induced caspase-3 activation, cell assay; stronger effect = higher value;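 tested at 10 µM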.
The nature of assay [2]: suppressors of polyQ aggregation in yeast, 75Q-TubU reporter (AID 1593). Conditions: Yeast 75Q polyglutamine aggregation reporter.
A short description of assay [3]: rescue of polyQ-huntingtin neuronal dysfunction in worms, whole organism, C. elegans mechanosensory neurons, N-terminal huntingtin (AID 1599). The following applies: touch response, stronger effect = higher value.
The nature of assay [4]: inhibitors of mitochondrial cytochrome c release, biochemical, purified mitochondria (AID 1603).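 Further: mouse liver mitochondria challenged with calcium chloride; signal normalized to the plate average as 100%.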 Conditions: stronger effect = lower value.
Assay [5] in a line: inhibitors of polyQ protein aggregation (AID 1604). The following applies: polyglutamine-induced protein aggregation inhibition assay; stronger effect = higher value; tested at 2.5 µM.
Assay [6] can be described thus: enhancers of glutamate uptake in motor neurons, MN-1 cell line (AID 1612).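 Further: tested at 1 µM final; 0% = mean of DMSO vehicle wells on each plate; positive means more glutamate uptake than control and negative means less.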 Conditions: MN-1 motor neuron cells, stronger effect = higher value.
Assay [7] in a line: reducers of polyQ inclusions in PC12 cells, cell-based, NGF-treated PC12, GFPQ80 (AID 1614).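 Further: lower means fewer inclusions and 0 means no inclusions at all.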 Conditions: PC12 NGF-treated GFP-polyQ80 inclusion reduction.
The nature of assay [8]: suppressors of polyglutamine aggregation in yeast, 75Q-TubH (AID 1616). The following applies: S. cerevisiae 75Q-TubH polyglutamine aggregation suppression; stronger effect = higher value.
Assay [9] is described as follows: hESC survival regulators, cell-based (AID 493140; call rule not given here;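 further: cells exposed to compounds for four days before counting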). Conditions: human embryonic stem cell survival screen; stronger effect = higher value.
Assay [10] can be described thus: liver-stage malaria parasite growth inhibition, primary screen, cell-based, HepG2, luciferase luminescence, HepG2 viability (AID 624349; in the data active means parasite load remaining mostly below about 12%, no sharp cut-off; inactive means mostly above about 10%;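 further: 100% = mean of DMSO negative control wells on the same plate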). The following applies: P. berghei liver stage in HepG2, luciferase luminescence, concentration not given here; parasite load remaining: stronger effect = lower value; viability: measured here: HepG2 viability without parasites.
For assay [11], the target named is 6-phosphogluconate dehydrogenase, decarboxylating (Homo sapiens) (UniProt P52209). Kind of assay: 6PGD enzyme inhibitors, primary screen, biochemical, human, recombinant enzyme, NADPH absorbance (AID 1159550;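 active means at least 20% inhibition of 6-phosphogluconate dehydrogenase activity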). Conditions: recombinant 6PGD, NADPH absorbance 341 nm; at 10 µM; stronger effect = higher value.
Sequence of 6-phosphogluconate dehydrogenase, decarboxylating (Homo sapiens) (P52209 whole entry, looked up): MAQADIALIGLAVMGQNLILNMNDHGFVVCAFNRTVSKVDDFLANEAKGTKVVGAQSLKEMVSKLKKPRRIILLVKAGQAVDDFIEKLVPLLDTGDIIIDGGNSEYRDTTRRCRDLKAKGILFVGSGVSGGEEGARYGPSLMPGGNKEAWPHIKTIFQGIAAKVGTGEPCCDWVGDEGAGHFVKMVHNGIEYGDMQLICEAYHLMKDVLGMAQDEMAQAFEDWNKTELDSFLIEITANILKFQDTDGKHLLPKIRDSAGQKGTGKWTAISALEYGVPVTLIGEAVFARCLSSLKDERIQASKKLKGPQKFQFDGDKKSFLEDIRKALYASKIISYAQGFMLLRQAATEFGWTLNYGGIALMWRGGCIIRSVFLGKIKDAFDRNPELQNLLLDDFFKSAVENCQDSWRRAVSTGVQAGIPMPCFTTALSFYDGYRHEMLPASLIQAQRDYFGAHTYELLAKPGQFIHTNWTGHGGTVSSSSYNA
Assay [12] in a line: differential killing of epithelial or mesenchymal cells, primary screen, imaging, PC-3E GFP, TEM4-18 mCherry, co-culture (AID 1345086;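 active means compounds killing one labelled cell type while sparing the other, by normalised counts and ratio limits, not self-fluorescent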;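 on all read-outs here: cells exposed to compound for 72 h before imaging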;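 on red/green cell ratio (normalised): normalised mesenchymal count divided by normalised epithelial count so high means epithelial killing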). The following applies: imaging cell counts, at 1 µM; for red/green cell ratio (normalised): actives lie on both sides, counts scaled to control wells, 1 = unselective.
Assay [13] can be described thus: sensitizers of A549 cells to miR-34 induction, primary screen, imaging, A549 dox-inducible miR-34, nuclei and caspase counts (AID 1347080). Conditions: A549 miR-34 inducible, Hoechst nuclei count, 48 h.
Assay [14] is described as follows: survival rescue of mitochondrial mutant cells in low glucose, primary screen, MELAS cybrids, Rieske KO mouse fibroblasts, CellTiter-Glo (AID 1508586;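 active means mean z-score across replicates of 1.96 or higher in either the MELAS or the Rieske mutant cell line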;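 further: z relative to plate mean and SD of compound and empty wells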). (In general: ATP-based viability assays read luminescence as a measure of living cells.)
For assay [15], the target named is NAD(+) hydrolase SARM1 (Homo sapiens) (UniProt Q6SZW1). In words: SARM1 TIR NADase inhibitors, cell lysate, NAD-Glo luminescence (AID 1508614;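 active means compound whose remaining NAD level is above about 45 nM, limit read from the data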). The following applies: SAM-TIR HEK293T lysate NADase, at 1 µM, stronger effect = higher value.
Sequence of NAD(+) hydrolase SARM1 (Homo sapiens) (Q6SZW1 whole entry, looked up, the tested form may be a part): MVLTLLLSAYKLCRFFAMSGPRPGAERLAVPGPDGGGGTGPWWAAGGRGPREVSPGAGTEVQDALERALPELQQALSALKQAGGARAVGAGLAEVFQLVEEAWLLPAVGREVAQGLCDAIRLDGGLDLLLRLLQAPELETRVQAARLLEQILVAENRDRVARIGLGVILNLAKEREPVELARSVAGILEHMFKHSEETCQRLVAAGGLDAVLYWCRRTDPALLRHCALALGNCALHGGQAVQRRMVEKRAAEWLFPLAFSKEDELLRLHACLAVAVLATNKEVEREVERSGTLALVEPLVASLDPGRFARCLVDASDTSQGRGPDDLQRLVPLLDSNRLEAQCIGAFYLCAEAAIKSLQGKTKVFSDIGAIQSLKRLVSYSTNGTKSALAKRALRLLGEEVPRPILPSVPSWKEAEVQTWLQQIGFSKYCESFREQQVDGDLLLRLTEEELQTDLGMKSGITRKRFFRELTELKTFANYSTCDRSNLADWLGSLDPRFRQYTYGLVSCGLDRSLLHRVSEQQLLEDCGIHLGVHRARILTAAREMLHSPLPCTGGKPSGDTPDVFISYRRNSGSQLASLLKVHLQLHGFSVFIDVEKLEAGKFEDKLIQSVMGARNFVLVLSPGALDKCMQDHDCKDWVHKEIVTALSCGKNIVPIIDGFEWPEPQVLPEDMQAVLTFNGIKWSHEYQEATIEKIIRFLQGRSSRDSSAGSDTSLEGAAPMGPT
Assay [16] has as its target Mitogen-activated protein kinase 7 (Homo sapiens) (UniProt Q13164). Kind of assay: ERK5 transactivation activators in reporter cells, primary screen, cell-based, HTS (AID 1508626;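 active means luciferase signal above three times the same-plate solvent-only control wells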;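 further: luciferase driven by Gal4-ERK5 fusion binding five Gal4 sites before minimal TATA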). Conditions: HeLa Gal4-ERK5 transactivation, 18 h, at 5 µM, stronger effect = higher value.
A short description of assay [17]: circadian clock period modulators, cell-based, LOPAC library, luminescence reporter (AID 2774; call rule not given here;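 further: values are relative to mean of DMSO wells on each plate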). The following applies: circadian reporter cells, at 7 µM, actives lie on both sides.
In assay [18] the test system is Hepatitis C virus NS3 helicase. Kind of assay: HCV NS3 helicase inhibitors, primary screen, biochemical, fluorescence polarization, LOPAC1280 library (AID 687035; in the data active means inhibition above about 37%). The following applies: Purified HCV NS3 helicase, Cy5-dT15 ssDNA binding fluorescence polarization; stronger effect = higher value; concentration not given here. (In fluorescence polarisation assays a small probe gives low polarisation when free and higher when bound to something large.)

Assay [19] in a line: phospholipid biosynthesis inhibitors in animal cells, primary screen, cell-based, LOPAC library, screen 4 (AID 1347384; call rule not given here). The following applies: phospholipid biosynthesis inhibition screen, at 10 µM.
A short description of assay [20]: viability rescue of complex I mutant cybrids, primary screen, cell-based, galactose medium, ATP luminescence (AID 1645843;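 active means z-score of at least 1.8 in each of two replicates, scored against plate mean and spread of sample wells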;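 further: positive z means more ATP and so rescue of galactose-driven cybrid death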). The following applies: complex I mutant cybrid cells, 72 h, stronger effect = higher value.
The mark [21] stands for this setting: measured here: epithelial PC-3E GFP cell survival.
The mark [22] stands for this setting: measured here: mesenchymal TEM4-18 mCherry cell survival.
[23] abbreviates: stronger effect = lower value, cell number ratio, induced over uninduced.
[24] abbreviates: measured here: relative caspase fold change +Dox/-Dox.
The mark [25] stands for this setting: measured here: total cells with miR-34 induction, stronger effect = lower value.
Where [26] appears, read: measured here: total cells without miR-34 induction.
[27] abbreviates: MELAS cybrid survival, CellTiter-Glo 48 h, stronger effect = higher value.
Setting [28] is: Rieske KO mouse fibroblast survival, CellTiter-Glo 72 h.

Sequence of Mitogen-activated protein kinase 7 (Homo sapiens) (Q13164 whole entry, looked up, the tested form may be a part): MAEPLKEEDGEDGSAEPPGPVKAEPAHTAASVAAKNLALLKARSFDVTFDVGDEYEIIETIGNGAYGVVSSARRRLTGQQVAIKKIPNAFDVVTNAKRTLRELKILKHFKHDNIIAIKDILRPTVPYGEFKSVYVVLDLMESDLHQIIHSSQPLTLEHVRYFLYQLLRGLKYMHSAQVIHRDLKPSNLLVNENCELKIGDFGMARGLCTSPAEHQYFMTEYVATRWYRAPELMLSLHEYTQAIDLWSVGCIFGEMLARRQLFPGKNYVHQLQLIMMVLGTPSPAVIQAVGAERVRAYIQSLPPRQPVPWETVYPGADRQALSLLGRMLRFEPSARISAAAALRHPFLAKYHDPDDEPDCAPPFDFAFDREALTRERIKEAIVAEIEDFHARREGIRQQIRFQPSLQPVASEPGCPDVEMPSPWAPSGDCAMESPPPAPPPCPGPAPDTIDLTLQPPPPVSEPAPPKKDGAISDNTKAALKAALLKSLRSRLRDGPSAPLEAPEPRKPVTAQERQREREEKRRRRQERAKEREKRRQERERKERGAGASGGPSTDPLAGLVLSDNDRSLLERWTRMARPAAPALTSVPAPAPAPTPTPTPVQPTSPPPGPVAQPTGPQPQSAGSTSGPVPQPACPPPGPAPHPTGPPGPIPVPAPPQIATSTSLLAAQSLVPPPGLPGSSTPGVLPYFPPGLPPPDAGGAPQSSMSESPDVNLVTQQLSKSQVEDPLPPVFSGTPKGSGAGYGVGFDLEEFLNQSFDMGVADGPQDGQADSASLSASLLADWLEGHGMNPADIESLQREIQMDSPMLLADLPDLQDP

Consider `CC(C(=O)O)c1ccc(N2Cc3ccccc3C2=O)cc1` (stereo not given), for which the inhibition (commonly the relative decrease from the control value, in per cent) is -2.1% in assay [1] and -13% (inactive) in assay [11]. In [2], this compound came in with a score of 0.89. Further, the rescue above control in assay [3] was -4.46. The cytochrome c release ratio in [4] came out at 1.17. Also, the inhibition of aggregation in assay [5] stood at 83.7%. Further, in [6], the glutamate uptake change was -13.2%. In assay [7], this compound came in with an inclusion score of 2.5. In addition, in [8], the aggregation suppression score was 1.02. Besides, in [9], the survival was 4.83 (inactive). Besides, in assay [10], the parasite load remaining was 132% (inactive) and 273% (inactive) and 101% (inactive). For the same compound, the viability (in general, a read-out of living cells in per cent, often relative to untreated cells) in [10] is 95.7% and 78.1% and 95.5%. Further, the red/green cell ratio (normalised) in [12] is 1.39 (inactive). The normalised cell number in assay [12] (setting [21]) turned out to be 0.94; in assay [12] (setting [22]) it was 1.31. The fold change in assay [13] (setting [23]) was 0.881 (inactive) and 0.915 (inactive); in assay [13] (setting [24]) it was 1.39 and 0.964. Besides, the cell count in assay [13] (setting [25]) is 9440 and 11300; in assay [13] (setting [26]), 10700 and 12400. Further, the z-score in [14] (setting [27]) was 0.44 (inactive); in assay [14] (setting [28]) it was -0.221. In [15], the remaining NAD is 10 nM (inactive). In addition, the luciferase signal in [16] is 68 AU (inactive).

With `COc1ccc(-c2cc(=O)c3c(OC)c(OC)c(OC)c(OC)c3o2)cc1`, the inhibition in assay [11] is -8.06% (inactive). Further, the red/green cell ratio (normalised) in assay [12] is 1.11 (inactive). Besides, the normalised cell number came out at 1.14 in [12] (setting [21]) and 1.26 in [12] (setting [22]). Further, the fold change was 0.921 (inactive) in assay [13] (setting [23]) and 0.924 in assay [13] (setting [24]). The cell count came to 6760 in assay [13] (setting [25]) and 7340 in assay [13] (setting [26]). The results for the z-score in assay [14] (setting [27]) and in assay [14] (setting [28]) were -0.525 (inactive) and 0.0182, respectively. For the same compound, the luciferase signal in assay [16] is 100 AU (inactive).

Turning to `O=C(O)c1cc2cc(F)ccc2[nH]1`, the period change in assay [17] was 0.04 h (inactive). Also, the inhibition in [18] is -2% (inactive); in assay [11] it was 0.201% (inactive). Further, in assay [12], the red/green cell ratio (normalised) is 0.92 (inactive). The normalised cell number in assay [12] (setting [21]) amounted to 0.97; in assay [12] (setting [22]), 0.89. The values for the fold change in assay [13] (setting [23]) and in assay [13] (setting [24]) were 0.936 (inactive) and 1.52, respectively. Moreover, the figures for the cell count in assay [13] (setting [25]) and in assay [13] (setting [26]) were 9030 and 9650, respectively. For the same compound, the compound was classed as inactive in assay [19]. Also, the luciferase signal in assay [16] is 24 AU (inactive). The z-score in [20] is 1.04 (inactive).

In the case of `Cc1cc(C(C)(C)CC(C)(C)C)ccc1OCCOCC[N+](C)(C)Cc1ccccc1`, the inhibition was -7.8% in assay [1] and 18.8% (inactive) in assay [11]. In [2], this compound yielded a score of -0.1. In addition, in assay [3], the rescue above control was 0. In addition, in assay [4], the cytochrome c release ratio worked out at 6.77. Moreover, the inhibition of aggregation in assay [5] worked out at 63.9%. Also, the glutamate uptake change in assay [6] is 10.8%. Besides, the aggregation suppression score in assay [8] was -0.0187. Besides, the survival in [9] was 0.167 (inactive). Also, in assay [10], the parasite load remaining is 26.8% (inactive) and 101% (inactive) and 11.6% (inactive). Further, in [10], the viability was 87.1% and 82% and 145%. In assay [12], the red/green cell ratio (normalised) was 1.11 (inactive). In addition, the normalised cell number in [12] (setting [21]) was determined as 0.89; in [12] (setting [22]) it was 0.98. The fold change in [13] (setting [23]) was 0.811 (inactive) and 0.9 (inactive); in assay [13] (setting [24]) it was 1.18 and 1.77. The cell count in assay [13] (setting [25]) is 1940 and 8590; in assay [13] (setting [26]), 2400 and 9540. The z-score was -1.41 in [14] (setting [27]) and 2.46 in assay [14] (setting [28]). In addition, the remaining NAD in assay [15] was 10 nM (inactive). The luciferase signal in assay [16] was 116 AU (inactive).

As to `CN(C)CCOC(c1ccccc1)c1ccccc1` (tested in a mixture with another compound), the inhibition in assay [1] is 13%; in assay [11], 11% (inactive). In [2], this compound showed a score of 1.21. For the same compound, the rescue above control in assay [3] is 26.8. Also, in [4], the cytochrome c release ratio was determined as 1.23. Further, the inhibition of aggregation in assay [5] turned out to be 69.8%. Also, in [6], the glutamate uptake change is -19.1%. Further, the inclusion score in [7] amounted to 2. For the same compound, the aggregation suppression score in assay [8] is 0.942. Further, the survival in assay [9] was 24.5 (inactive). In [12], the red/green cell ratio (normalised) is 1.07 (inactive). Besides, the figures for the normalised cell number in assay [12] (setting [21]) and in [12] (setting [22]) were 1.32 and 1.41, respectively. In addition, the fold change is 0.893 (inactive) and 0.836 (inactive) in [13] (setting [23]); 1.17 and 1.81 in assay [13] (setting [24]). Also, the cell count in assay [13] (setting [25]) was 8830 and 11000; in [13] (setting [26]), 9890 and 13100. The z-score is 0.49 (inactive) in assay [14] (setting [27]) and 0.296 in [14] (setting [28]). In addition, in assay [15], the remaining NAD was 10 nM (inactive). In addition, the luciferase signal in [16] is 28 AU (inactive).
